# Assay results taken from ChEMBL document CHEMBL3433997, “St. Jude Leishmania screening dataset” (2016).
# Target: Solute carrier family 2, facilitated glucose transporter member 1 (Homo sapiens) (UniProt P11166)
# Test: ST_JUDE_LEISH: Cytotoxicity at 2uM final concentration against transgenic Leishmania Mexicana promastigotes LmGLUT1 that are glucose transport deficient and complemented with the human glucose transporter GLUT1. Activity is measured by DNA content using SYBR green in vitro
# Assay type: functional
# Chain of Solute carrier family 2, facilitated glucose transporter member 1 (Homo sapiens) (P11166 whole entry): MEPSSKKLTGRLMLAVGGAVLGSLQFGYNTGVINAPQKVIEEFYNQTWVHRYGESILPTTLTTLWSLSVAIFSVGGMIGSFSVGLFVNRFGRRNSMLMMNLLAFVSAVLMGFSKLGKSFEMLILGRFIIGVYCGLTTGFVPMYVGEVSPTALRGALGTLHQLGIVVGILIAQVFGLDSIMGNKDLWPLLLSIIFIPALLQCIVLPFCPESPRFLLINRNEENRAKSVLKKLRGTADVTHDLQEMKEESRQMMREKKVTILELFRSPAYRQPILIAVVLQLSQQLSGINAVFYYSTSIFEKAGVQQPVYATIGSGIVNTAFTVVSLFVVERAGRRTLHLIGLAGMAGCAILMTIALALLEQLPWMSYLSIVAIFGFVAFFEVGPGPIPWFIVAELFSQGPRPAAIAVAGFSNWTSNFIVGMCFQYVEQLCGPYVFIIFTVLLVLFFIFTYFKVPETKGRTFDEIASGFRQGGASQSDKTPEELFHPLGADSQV
row,Compound,inhibition [%]
1,COc1ccc(Br)cc1/C=C/C(=O)Nc1cccc(C2CCCN(C)C2)c1 (stereo not given),6.13
2,O=C(Nc1ccc2c(c1)CCC2)c1cccc(CN2CCCN(Cc3cccc(O)c3)CC2)c1,1.77
3,N#Cc1cccc(-c2cccc(C(=O)NC3CCC(CCN4CCc5ccc(C#N)cc5CC4)CC3)c2)c1 (stereo not given),10.8
4,COc1ccc(CCCON2C(=N)N=C(N)NC2(C)C)cc1,16.7
5,Cc1cccc2nc(-c3ccc(-c4ccc(NC(=O)Nc5ccc(Cl)c(Cl)c5)cc4)cc3)[nH]c12,2.18
6,CN1CCC(N2CCN(C(=O)c3cccc(-c4cccc(-c5nc6ccccc6[nH]5)c4)c3)CC2)CC1,0.86
7,O=C(Nc1cccc(CN2CCCN(Cc3ccccc3)CC2)c1)c1ccc(Cl)c(Cl)c1,4.45
8,O=C(Nc1ccccc1)N(Cc1cccc(-c2ccc(CNCc3ccc4c(c3)OCO4)cc2)c1)C1CCN(Cc2ccccc2)CC1,2.89
9,CCc1c[nH]c2c(N3CCCC3=O)cc(C(=O)N[C@@H](Cc3ccccc3)[C@H](O)CNC(C)(C)CCCC(C)C)cc12,12.2
10,Cc1cc(NC(=O)c2cccs2)ccc1OC1CCN(Cc2ccc(F)cc2)CC1,1.65
11,Cc1nc2nc(N)nc(N)c2c(C)c1Cc1cccc(F)c1,2.65
12,COCC(C)n1c(SCC(=O)Nc2cc(C(F)(F)F)ccc2Cl)nc2ccccc2c1=O (stereo not given),6.25
13,Cc1cccc(C(=O)NCCCN2CCC(NC(=O)/C=C/c3ccc(Cl)c(Cl)c3)CC2)c1,1.05
14,COc1ccc(-c2cccc(NC(=O)c3cccc(C#N)c3)c2)cc1CN1CCCC1,12.1
15,c1ccc(CN2CCC(Nc3ccc(-c4c[nH]nc4-c4ccccn4)nc3)CC2)cc1,4.32
16,COc1ccc(Nc2ncc3c(-c4cccc(NC(=O)Cc5cccc(O)c5)c4)c[nH]c3n2)cc1OC,-1.87
17,O=C1CCCN1CCCNCc1cccc(-c2ccc(-c3nc4cc(C(F)(F)F)ccc4[nH]3)cc2)c1,13.5
18,O=C(Nc1cccc(-c2ccc(NCCCN3CCCC3)nc2)c1)c1ccccc1,5.13
19,O=c1ccc(CNc2nc(NCCc3ccccc3)nc3ccc(Cl)cc23)c[nH]1,3.36
20,N=C(N)Nc1nc(-c2ccc(NCc3ccc(CNc4cccc(-c5csc(NC(=N)N)n5)c4)cc3)cc2)cs1,0.36

row,Compound,inhibition [%]
1,Cn1cc(CN2CCCC(COC(c3ccccc3)c3ccccc3)C2)cn1 (stereo not given),1.48
2,c1ccc(-c2cc(NCCNc3cc(-c4ccccc4)nc4ccccc34)c3ccccc3n2)cc1,-1.99
3,O=C(Nc1cccc(F)c1)c1ccc(C(=O)NC2CCN(CC3CCCCC3)CC2)cc1,1.87
4,O=[N+]([O-])c1ccc(-c2nc3cc(C4=NC5CCCCC5N4)ccc3[nH]2)cc1 (stereo not given),-0.03
5,COc1ccc(C(=O)COc2cccc(/C=C/C(=O)O)c2)cc1OC,0.26
6,Cc1cccc2nc(-c3ccc(-c4ccc(NC(=O)Nc5ccc(Cl)cc5)cc4)cc3)[nH]c12,-1.7
7,COc1ccccc1C1CCN(C2CCC(NC(=O)/C=C/c3cc(C(F)(F)F)cc(C(F)(F)F)c3)CC2)CC1 (stereo not given),-3.08
8,CCCCCN1CCCN(Cc2cccc(NC(=O)c3ccc(-c4ccccc4)cc3)c2)CC1,-0.68
9,COC(=O)Cn1c(C2CCN(CC3CCN(C(=O)/C=C/c4ccc(Cl)c(Cl)c4)CC3)CC2)nc2ccccc21,3.09
10,Cc1cc(C(F)(F)F)cc(-n2ncc(-c3ccc(C(=O)NCc4ccccc4N)cc3)c2N)n1,104
11,CC1(C)C(N(O)C(=O)Nc2ccc(Cl)c(Cl)c2)N(c2ccc(Cl)c(Cl)c2)C(=O)N1CCc1ccccc1 (stereo not given),-0.14
12,Cc1cc(=NN=Cc2ccc(F)cc2)c2cc(C(F)(F)F)ccc2[nH]1,2.35
13,CC(C)c1ncc(-c2ccncc2)c(C2CCC(CNC(=O)c3cccnc3)CC2)n1 (stereo not given),3.2
14,Cc1ccc(Nc2nc3cc(N(C)c4ccnc(Nc5cccc(CS(C)(=O)=O)c5)n4)ccc3o2)cc1,5.07
15,O=C(NCCCNc1ccc2ccccc2n1)c1cc2c(Cl)cc(Cl)cc2[nH]1,0.34
16,Cc1cnn(-c2cccc(C(=O)NC3CCC(CCN4CCc5ccc(C#N)cc5CC4)CC3)c2)c1 (stereo not given),1.35
17,COc1cc(CN=C(S)NN=C(C)c2ccccn2)cc(OC)c1OC,5.41
18,O=C(Nc1ccc(C(=O)N(Cc2ccc3c(c2)OCO3)C2CCCC2)cc1)c1cccs1,1.03
19,Cc1cc(=O)[nH]c2cc(Nc3ccnc(Nc4cccc(C(N)=O)c4)n3)ccc12,3.02
20,Cc1cc(=NN=Cc2ccccc2)c2cc(F)ccc2[nH]1,4.17
